Laboratory results published in PubChem BioAssay (NCI).
This is part of a sample that, as a whole, favours compounds with a hit. Of some 83,000 tested, about 20% had one in any assay.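 Method: cells in 96-well plates; compound added at one concentration; 48 h incubation; percent growth measured; values under 10 scored active.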 Calls of active or inactive are those of the source.

Tested on: UACC-257 melanoma
Assay: NCI-60 one-dose screen, 48 h (100 = growth as untreated, 0 = no growth, -100 = all killed)
Conditions: 10 µM unless noted

Row | Compound | growth
1 | C/C(CCC(=O)O)=N/Nc1ccc([N+](=O)[O-])cc1 | 90.3% (inactive)
2 | Nc1nc2c(c3ncncc13)C(c1cccc(C(F)(F)F)c1)Cc1ncncc1-2 (stereo not drawn) | 67.9% (inactive)
3 | COc1ccc(-c2nc(SCC(C)C)nc(Nc3ccc([N+](=O)[O-])cc3)c2C#N)cc1 | 85.2% (inactive)
4 | Cn1c2c(cc(S(=O)(=O)c3ccccc3)c1=O)CCc1c-2cnn1-c1ccc(Cl)cc1 | 11.7% (inactive)
5 | Nc1nc2c(c3cnccc13)C(c1cccc(Cl)c1)Cc1cnccc1-2 (stereo not drawn) | 60.2% (inactive)
6 | CCCCCSc1ccc2nc(NC(=O)OCCC)sc2c1 | 63.1% (inactive)
7 | CCCCCSc1ccc2nc(NC(=O)OCC)sc2c1 | 67.4% (inactive)
8 | Cc1c(Cc2ccccc2)c(=O)oc2c(C)c(OCc3n[nH]c(=S)o3)ccc12 | 88% (inactive)
9 | CCOC(=O)c1c(C)oc2ncnc(Nc3ccc(C(=O)NCCc4ccccc4)cc3)c12 | 79.7% (inactive)
10 | COc1cc(/C=C/C(=O)c2ccc(F)cc2)ccc1OCCCCOc1cc2c(cc1OC)C(=O)N1CCCC1C=N2 (stereo not drawn) | 2.17% (active)
11 | C=C(C)[C@@H]1CC[C@]2(COC(=O)c3ccccc3C(=O)O)CC[C@]3(C)[C@H](CC[C@@H]4[C@@]5(C)CCCNC(C)(C)[C@@H]5CC[C@]43C)[C@@H]12 | 81.7% (inactive)
12 | O=C(CCCC(=O)Nc1ccc(Cn2nnc3cc(Cl)c(Cl)cc32)cc1)Nc1ccc(CN2N=NC3C=C(Cl)C(Cl)=CC32)cc1 (stereo not drawn) | 81.1% (inactive)
13 | CCS(=O)(=O)OCCO[C@H]1Cc2cc3ccc(=O)oc3cc2OC1(C)C | 97.8% (inactive)
